# Results taken from PubChem BioAssay (NCATS).
# Values without a mark were called inactive. The call rests on the fitted dose curve; in most records, active means well fitted curve in the direction sought with a large enough effect; inconclusive means small, poorly fitted or top-dose-only effect, or another doubt; inactive means no such curve, though single readings can be large or run the other way.
# Target: Hexokinase-4 (Homo sapiens) + Glucokinase regulatory protein (Homo sapiens) (UniProt P35557+Q14397)
# Test: qHTS assay for inhibitors of recombinant human GCK-GKRP interaction: HTRF assay (AID 743207);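 further: 0% = DMSO with GCK present and -100% = DMSO wells lacking GCK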
# Conditions: recombinant GCK-GKRP HTRF binding, 60 min, with sorbitol-6-phosphate; series mostly up to 57.5 µM; activity change, negative = inhibition: at the top concentration
# From the text: Glucokinase (GCK) is a glucose sensor in hepatocytes and pancreatic beta-cells. Hepatic GCK is regulated by glucokinase regulatory protein (GKRP), which is predominantly localized to the liver. GKRP binds to GCK inhibiting its activity in the fasting state while in the presence of glucose the GKRP is displaced. There is an additional layer of regulation by fructose 1-phosphate and fructose 6-phosphate, which inhibit and enhance the GCK-GKRP interaction, respectively. GCK plays a role in glucose homeostasis and there is an interest in the development of strategies to activate GCK to lower blood glucose levels in type 2 diabetes. To date the majority of effort has focused on direct activation of GCK and the assays developed herein look to activate GCK by inhibiting its binding to GKRP. A compound that inhibits the interaction of GCK with GKRP could be important for the treatment of diabetes and can also be used as a tool compound to further elucidate GCK-GKRP biology. To that end, we have developed an HTS biochemical assay using HTRF technology for to interrogate the GCK-GKRP interaction. This assay was screened against a small compound library to look for modulators of activity.
# 3 uL of 5 nM GST-GCK and 5 nM FLAG-GKRP proteins with 2 uM S6P (columns 1-2, 4-48; Millipore, Billerica, MA) are dispensed into Greiner, white solid-bottom 1536-well assay plates; columns 3 receive buffer without GCK as a control for maximum inhibition. Buffer contains 2 mM MgCl2, 25 mM KCl, 25 mM Hepes, 1 mM DTT, 0.1% Tween 20 and 0.025% BSA and the pH was adjusted to 7.1. Compounds (23 nL) are then transferred via Kalypsys pin tool equipped with 1536-pin array (10 nL slotted pins, V&P Scientific, San Diego, CA). The library compounds are in columns 5-48 and columns 1-4 serve as controls with DMSO in columns 1 and 3 and 26 mM 1:1.5 fold serial of gluckokinase activator (GKA-EMD) in column 2 and 26 mM of the glucokinase activator (GKA-EMD) in column 4. Following addition of compound, 1 uL of detection antibodies (anti-Flag XL 665 and anti-GST K in reconstitution buffer from Cisbio, Bedford, MA; 0.7 ng/well and 0.0945 ng/well, respectively) is added, and the mixture is allowed to equilibrate for 60 minutes at room temperature. Data are normalized to DMSO-treated control columns with (maximum signal) and without (minimum signal) enzyme. Plates were read on an Envision plate reader (PerkinElmer, Shelton, CT, USA) with excitation at 320 nm and dual-wavelength detection at the Fret donor wavelength (615 nm) and the FRET acceptor wavelength (665 nm).
# Chain of Hexokinase-4 (Homo sapiens) + Glucokinase regulatory protein (Homo sapiens) (P35557 whole entry, looked up): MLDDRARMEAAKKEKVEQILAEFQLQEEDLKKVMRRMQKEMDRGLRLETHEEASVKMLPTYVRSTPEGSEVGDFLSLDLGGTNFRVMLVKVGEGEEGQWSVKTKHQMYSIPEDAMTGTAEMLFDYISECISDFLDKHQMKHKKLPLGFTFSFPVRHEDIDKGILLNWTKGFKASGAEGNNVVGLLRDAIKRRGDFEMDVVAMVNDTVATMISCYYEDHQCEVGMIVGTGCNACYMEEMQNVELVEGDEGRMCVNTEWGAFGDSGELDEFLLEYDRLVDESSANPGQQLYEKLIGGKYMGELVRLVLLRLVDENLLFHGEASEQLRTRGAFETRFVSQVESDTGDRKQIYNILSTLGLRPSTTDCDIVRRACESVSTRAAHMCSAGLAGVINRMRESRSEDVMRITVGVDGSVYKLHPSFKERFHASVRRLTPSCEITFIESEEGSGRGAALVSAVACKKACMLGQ
# Chain of Hexokinase-4 (Homo sapiens) + Glucokinase regulatory protein (Homo sapiens) (Q14397 whole entry, looked up): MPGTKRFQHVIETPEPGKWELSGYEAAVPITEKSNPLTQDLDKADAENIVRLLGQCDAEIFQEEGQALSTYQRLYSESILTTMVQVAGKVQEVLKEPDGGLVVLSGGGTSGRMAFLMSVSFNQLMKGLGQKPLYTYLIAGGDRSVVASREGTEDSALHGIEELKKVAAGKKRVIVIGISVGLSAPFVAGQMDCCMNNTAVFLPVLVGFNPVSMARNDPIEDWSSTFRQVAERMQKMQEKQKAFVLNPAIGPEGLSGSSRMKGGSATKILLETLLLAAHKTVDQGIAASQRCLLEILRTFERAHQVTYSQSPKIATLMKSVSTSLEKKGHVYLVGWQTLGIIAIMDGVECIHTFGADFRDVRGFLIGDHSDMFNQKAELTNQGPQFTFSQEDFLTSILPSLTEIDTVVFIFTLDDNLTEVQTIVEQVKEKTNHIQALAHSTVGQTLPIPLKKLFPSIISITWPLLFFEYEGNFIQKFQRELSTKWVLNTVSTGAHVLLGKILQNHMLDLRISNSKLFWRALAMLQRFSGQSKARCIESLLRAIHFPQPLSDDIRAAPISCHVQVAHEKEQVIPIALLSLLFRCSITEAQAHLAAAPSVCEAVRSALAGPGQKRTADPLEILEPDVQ
row,Structure (SMILES),"activity change, negative = inhibition [%]"
1,CC[N+](CC)(CC)CC,5.85
2,N#C/C(=C\c1ccc(O)c(O)c1)C(=O)Nc1ccccc1,-1.23
3,C1CCC(N=C(NC23CC4CC(CC(C4)C2)C3)N2CCOCC2)CC1,1.06
4,S=C(Nc1ccccc1)Nc1nccs1,-8.67
5,O=Nc1c(-c2c(O)[nH]c3ccccc23)[nH]c2ccccc12,5.13
6,CN1C2CCCC1CC(NC(=O)c1nn(C)c3ccccc13)C2 (configuration not stated),-2.89
7,CCc1ccc(/C=C2/SC(=S)NC2=O)cc1,1.89
8,Cc1cccc(/C=C/c2ccccc2)n1,6.16
9,Oc1cc2c(c(Cl)c1O)CCNCC2c1ccccc1 (configuration not stated),-7.84
10,C/C=C/CC(C)C(O)C1C(=O)NC(CC)C(=O)N(C)CC(=O)N(C)C(CC(C)C)C(=O)NC(C(C)C)C(=O)N(C)C(CC(C)C)C(=O)NC(C)C(=O)NC(C)C(=O)N(C)C(CC(C)C)C(=O)N(C)C(CC(C)C)C(=O)N(C)C(C(C)C)C(=O)N1C (configuration not stated),-3.47
11,C[C@H](Cc1ccccc1)Nc1ncnc2c1ncn2[C@@H]1O[C@H](CO)[C@@H](O)[C@H]1O,9.95
12,O=C1c2ccccc2C(=O)c2c(NCCc3ccc(O)cc3)ccc(NCCc3ccc(O)cc3)c21,2.57
